This is a sample that favours compounds with a hit; in the whole collection about 7.7% have one here.
HCMV antiviral: blocks human cytomegalovirus replication. HFF cells, HCMV-luciferase reporter, 72 h; active compounds read low. activity change, negative = inhibition, % at 57.5 µM. 4.5% of 410,000 active; in the data active = activity change below about -60%; inconclusive = no clear call, values can overlap the other calls; inactive = above about -39%
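HFF cells seeded 16 h at 37C, treated with compounds, infected with luciferase-reporter HCMV at MOI 1 PFU/cell; luciferase read at 72 h post infection, normalized to buffer-only and Salinomycin controls.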
FMDV inh: foot and mouth disease virus antiviral activity | FMDV antiviral cell-based qHTS | Potency, µM (titrated, usually from 57.9 µM), for the others: at the top dose activity change, negative = inhibition, actives largely listed as inhibitors | 1.2% of 410,000 active | AID 1159524; calls by dose curve; tested in HEK293T cells; note: read-out not given here; potency is the fitted concentration of half-maximal effect; nearly all actives have a fitted effect of over 45% in size
RE007 growth inh: less growth of the S. pombe RE007 Vpr strain; 0.21% of 360,000 active; S. pombe RE007 Vpr strain, BacTiter-Glo ATP luminescence, 24 h; Potency, µM (top dose mostly 92.2 µM), for inactives: top-dose activity change, negative = less growth, most hits filed as inhibitors; AID 651644; active = well fitted falling curve with a large enough effect; inconclusive = small, poorly fitted or top-dose-only effect; inactive = no such curve, though single readings can be large or run the other way; note: potency is the fitted concentration of half-maximal effect; nearly all actives have a fitted effect of over 50% in size
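Fission yeast strain RE007, carrying one chromosomally integrated HIV-1 vpr copy, was seeded at OD 0.01 in PMG+AL medium with 23 nL pinned compound. After 24 h at 30 °C and 99% humidity, viability was read by BacTiter-Glo luminescence.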
TbPYK inhibitor: T. brucei pyruvate kinase inhibition | AID 624173 | 0.12% of 410,000 active | TbPYK enzyme, Kinase-Glo Plus ATP luminescence, 45 min | Potency, µM (doses to about 76.8 µM), for the others: at the highest dose activity, negative = inhibition, usual class: inhibitors | Q57TT1; note: potency is the fitted concentration of half-maximal effect; nearly all actives have a fitted effect of over 50% in size
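Screened from lowest to highest concentration, compounds were pinned into TbPYK/substrate mixtures, and ADP (130 uM final) was added. Plates sat at room temperature for 45 min prior to Kinase-Glo Plus detection by luminescence.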
Giardia FBPA inh: inhibitors of Giardia lamblia fructose-1,6-bisphosphate aldolase; purified Giardia FBPA; Potency, µM (titrated, usually from 59.6 µM), without a hit: at the top dose activity, negative = inhibition, usual class: inhibitors; 0.71% of 290,000 active; note: potency is the fitted concentration of half-maximal effect; nearly all actives have a fitted effect of over 55% in size
Target sequence (A8B2U2 whole entry, looked up): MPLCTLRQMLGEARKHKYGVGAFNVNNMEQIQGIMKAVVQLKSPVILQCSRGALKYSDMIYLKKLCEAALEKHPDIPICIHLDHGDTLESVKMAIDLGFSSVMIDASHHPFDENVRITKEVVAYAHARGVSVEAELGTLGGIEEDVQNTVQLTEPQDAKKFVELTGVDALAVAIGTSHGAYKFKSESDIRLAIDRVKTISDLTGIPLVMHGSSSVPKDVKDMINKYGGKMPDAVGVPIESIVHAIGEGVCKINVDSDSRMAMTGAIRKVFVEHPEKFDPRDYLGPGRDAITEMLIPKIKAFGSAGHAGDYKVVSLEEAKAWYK
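40 nM FBPA preincubated 10 min at RT with compound (up to 57.5 uM final), then substrate plus GAPDH/TPI/NAD/arsenate coupling and diaphorase/resazurin added. Fluorescence read after 20 min at RT, 525/598 nm.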
Sm TGR inh: blocks Schistosoma mansoni thioredoxin glutathione reductase; purified TGR, DTNB reduction, TNB absorbance 405 nm; Potency, µM (series often up to 114 µM), inactives show at the top dose activity change, negative = inhibition, usual class: inhibitors; 3% of 360,000 active; AID 485364; Q962Y6; note: potency is the fitted concentration of half-maximal effect; nearly all actives have a fitted effect of over 60% in size
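First, TGR (20 nM dispensed) and NADPH were mixed with compound. Second, a 15 min room-temperature incubation followed. Third, further NADPH and then DTNB were added to start the reaction. Finally, TNB absorbance was monitored kinetically.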
* = called active by the depositor; ? = inconclusive; . = no result given; [ ] = remark or other dose. Unless noted, calls come from the whole dose curve; as a rule, active = well fitted curve in the direction sought with a large enough effect; inconclusive = small, poorly fitted or top-dose-only effect, or another doubt; inactive = no such curve, though single readings can be large; an effect the other way counts as inactive or inconclusive. % is set by controls: 0 for no effect and ±100 for the full control effect.

SMILES	HCMV antiviral	FMDV inh	RE007 growth inh	TbPYK inhibitor	Giardia FBPA inh	Sm TGR inh
O=C(CCCn1c(=O)[nH]c2cc(Cl)ccc2c1=O)NCCCN1CCCC1	9	-2%	-5%	-5%	?	-18%
Cc1nc2cnc(N(C)C)nc2n(CCc2ccccc2)c1=O	.	-15%	.	.	1%	.
Cc1ccc(-c2ccc(CCC(=O)O)n2NC(=O)c2ccc([N+](=O)[O-])cc2)cc1	-37	6%	0%	13%	-1%	?
CCOC(=O)[C@]12Cc3cc(OC)ccc3[C@H]1N(CC(=O)OC)C(=O)c1ccccc12	-11	-18%	-1%	-6%	.	.
Cc1ccc(/C=C/c2onc(C)c2S(=O)(=O)N2CCC(C(=O)NCc3ccc(C)o3)CC2)cc1	40	-8%	.	3%	.	-7%
CC(C)[C@H](NC(=O)c1ccc(Cl)c(Cl)c1)C(=O)N1CCC[C@H]1C(=O)NCCc1ccccc1Cl	22	.	.	.	.	.
COc1ccc(Cn2c3nc4ccccc4nc3c3c(=O)n(Cc4ccco4)cnc32)cc1	.	.	.	.	-6%	16µM*
COc1ccc2c(c1)OC(C)CN(CCNC(=O)c1cc3cc(F)ccc3[nH]1)C2 (centres undefined)	.	17%	.	.	.	.
Cc1ccc(-n2nc(C(=O)N3CCN(c4cc(Cl)ccc4C)CC3)c3c4ccccc4n(C)c3c2=O)cc1	5	-28%	.	0%	.	13%
CN(C)S(=O)(=O)c1cccc(C(=O)NCc2ccco2)c1	6	1%	-11%	-10%	4%	45µM*
Cc1cccc2cc(CN(CC3CCCO3)C(=O)c3ccco3)c(=O)[nH]c12 (centres undefined)	-9	-8%	3%	-16%	4%	35µM*
CCOC(=O)c1c(C)oc2nc(C)nc(N3CCN(c4cccc(C(F)(F)F)c4)CC3)c12	-64*	?	.	-6%	.	31%
C=CCOC(=O)C(C#N)c1nc2ccccc2nc1N1CCN(c2ccccc2OC)CC1 (centres undefined)	11	-19%	-1%	-4%	-13%	-2%
Cc1cc2ccccc2n1-c1ccc(C(=O)N2CCC(C(=O)NCc3ccccc3Cl)CC2)s1	10	-19%	.	4%	.	4%
Cc1nc2c(O)c3c(c(O)c2nc1C)C1C=CC3CC1	-17	7.1µM*	-6%	4%	.	.
N#CC(=C(O)CN1CCN(c2ccccc2F)CC1)c1nc(-c2ccccc2)cs1	-71*	8%	2%	5%	.	.
Cc1ccccc1NC(=O)CN1C(=O)NC2(CCCCCCC2)C1=O	-98*	-11%	-12%	0%	.	-3%
CSc1cccc(NC(=O)Nc2ccccc2)c1	-12	32%	2%	1%	0%	13%
CC(C)Cn1c(=O)c2ccccc2n2c(CCC(=O)Nc3ccc(F)cc3)nnc12	-15	-20%	.	-12%	.	-1%
CN(C)CC/C=C1/c2ccc(F)cc2Sc2ccc(Cl)cc21	-3	-14%	-9%	6%	.	.
C=CCN1c2ccccc2Sc2cnccc21	-68*	?	-18%	-2%	.	.
O=C(CN1CCN(c2ccc(O)cc2)CC1)Nc1cc(S(=O)(=O)N2CCCCC2)ccc1Cl	-74*	0%	-8%	?	-17%	-17%
CC(COc1cccc2ccccc12)CN1CCN(C)CC1 (centres undefined)	5	-22%	-27%	4%	-12%	25µM*
COc1cccc(OCc2nc3ccccc3n2CCOc2ccc(C)cc2)c1	14	-14%	.	-2%	.	7%
Cc1ccccc1OCC(=O)N(Cc1ccc(N(C)C)cc1)CC1CCCO1 (centres undefined)	-63*	4%	.	0%	.	0%
SMILES	HCMV antiviral	FMDV inh	RE007 growth inh	TbPYK inhibitor	Giardia FBPA inh	Sm TGR inh
Cc1ccc(-c2ccc(CCC(=O)O)n2NC(=O)c2ccco2)cc1	18	-16%	-10%	-7%	-1%	?
Cc1ccc(C)c(N2CCN(S(=O)(=O)c3ccc4[nH]c5c(c4c3)CCCCC5)CC2)c1	-20	-18%	.	-1%	.	2%
CCn1cc([N+](=O)[O-])c(C(=O)Nc2ccn(Cc3ccccc3)n2)n1	-74*	-11%	.	28%	0%	-1%
CCCCCCCCCC[N+](C)(C)CC/C=C1/c2ccccc2Sc2ccc(Cl)cc21	.	?	.	1%	0%	18µM*
CCCn1nc(NC(=O)c2ccco2)c2cc3cc(C)ccc3nc21	28	4%	-7%	0%	-25%	11µM*
COc1ccc(/C=N/OCC(=O)N2CC3(C)CC2CC(C)(C)C3)cc1OC (centres undefined)	?	.	3%	0%	-2%	-2%

Source: PubChem BioAssay (National Center for Advancing Translational Sciences (NCATS))
